# Experimental data as given in PubChem BioAssay (NCATS).
# Results filed as inconclusive are left out. A call without a number means that no potency is given here. Unmarked numbers belong to inactive results. Activity calls are given as the source filed them. The call rests on the fitted dose curve; in most records, active means well fitted curve in the direction sought with a large enough effect; inconclusive means small, poorly fitted or top-dose-only effect, or another doubt; inactive means no such curve, though single readings can be large; an effect the other way counts as inactive or inconclusive.
# How the values were obtained:
# UISO = assay: qHTS assay to identify novel small-molecules to repurpose for Merkel cell carcinoma treatment (AID 1296009); settings: MCC and control cell lines, CellTiter-Glo viability, 72 h; series mostly up to 46 µM; further: nearly all actives have a fitted effect of over 60% in size
# How it was run: (§1)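 After compound transfer in DMSO, plates were kept 72 hr at 37 degree celsius. Luminescent ATP signal from CellTiter-Glo served as viability measure, normalized against DMSO and no-cell controls.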
# WaGa = assay: as above; settings: MCC and control cell lines, CellTiter-Glo viability, 72 h; series mostly up to 46 µM
# How it was run: as §1
# C33A = assay: Primary qHTS to identify gynecologic anti-cancer compounds using libraries of approved drugs and bioactive compounds (AID 1345084); settings: Gynecologic cancer cell panel viability, ATPlite luminescence, 48 h; series mostly up to 57.5 µM; further: nearly all actives have a fitted effect of over 55% in size
# How it was run: (§2)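 Luminescence from the ATPlite ATP-monitoring reagent indicates viable cell number; lower signal means cytotoxicity. Cells received compound 16 h after seeding and were exposed for 48 h across five concentrations.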
# CAOV3 = assay: as above; settings: Gynecologic cancer cell panel viability, ATPlite luminescence, 48 h; series mostly up to 57.5 µM
# How it was run: as §2
# CASKI = assay: as above; settings: Gynecologic cancer cell panel viability, ATPlite luminescence, 48 h; series mostly up to 57.5 µM
# How it was run: as §2
# Es-2 = assay: as above; settings: Gynecologic cancer cell panel viability, ATPlite luminescence, 48 h; series mostly up to 57.5 µM
# How it was run: as §2
# HeLa = assay: as above; settings: Gynecologic cancer cell panel viability, ATPlite luminescence, 48 h; series mostly up to 57.5 µM
# How it was run: as §2
# Hek293T = assay: as above; settings: Gynecologic cancer cell panel viability, ATPlite luminescence, 48 h, control line for the selectivity index; series mostly up to 57.5 µM
# How it was run: as §2
# JEG-3 = assay: as above; settings: Gynecologic cancer cell panel viability, ATPlite luminescence, 48 h; series mostly up to 57.5 µM
# How it was run: as §2
# OV90 = assay: as above; settings: Gynecologic cancer cell panel viability, ATPlite luminescence, 48 h; series mostly up to 57.5 µM
# How it was run: as §2
# SKOV3 = assay: as above; settings: Gynecologic cancer cell panel viability, ATPlite luminescence, 48 h; series mostly up to 57.5 µM
# How it was run: as §2
# Tov-21-G = assay: as above; settings: Gynecologic cancer cell panel viability, ATPlite luminescence, 48 h; series mostly up to 57.5 µM
# How it was run: as §2
# Tov112D = assay: as above; settings: Gynecologic cancer cell panel viability, ATPlite luminescence, 48 h; series mostly up to 57.5 µM
# How it was run: as §2
# PA-1 = assay: as above; settings: Gynecologic cancer cell panel viability, ATPlite luminescence, 48 h; series mostly up to 57.5 µM
# How it was run: as §2
# [1] = Drug repurposing screens with cells derived from glioblastoma tumor samples (AID 1345199); settings: GBM patient neurospheres viability, ATP luminescence, 48 h; further: nearly all actives have a fitted effect of over 40% in size
# How it was run: (§3)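 Four patient lines of CD133+ GBM neurospheres were screened at several concentrations; hits were retested in those lines plus three slower-growing GBM lines, using 48-hour treatment and ATP-based viability.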
# astro = assay: as above; settings: viability, ATP luminescence, 48 h; series mostly up to 45.9 µM
# How it was run: as §3
# [2] = at 45.9 µM (top of the series), tumour line B
# [3] = at 45.9 µM (top of the series), tumour line D
# [4] = at 46.1 µM (top of the series), tumour line C
# Potency means the concentration at half of the fitted maximal effect.
smiles,measurement,setting,value
Nc1ccc(C(=O)OCC(O)CO)cc1 (configuration not stated),Potency,UISO,inactive
same,Potency,WaGa,inactive
same,Potency,C33A,inactive
same,Potency,CAOV3,inactive
same,Potency,CASKI,inactive
same,Potency,Es-2,inactive
same,Potency,HeLa,inactive
same,Potency,Hek293T,inactive
same,Potency,JEG-3,inactive
same,Potency,OV90,inactive
same,Potency,SKOV3,inactive
same,Potency,Tov-21-G,inactive
same,Potency,Tov112D,inactive
CCN1C(=O)c2ccccc2C1Nc1ccc(OCCN2CCCCC2)cc1 (configuration not stated),Potency,UISO,inactive
same,Potency,WaGa,inactive
same,Potency,C33A,inactive
same,Potency,CAOV3,inactive
same,Potency,CASKI,inactive
same,Potency,Es-2,inactive
same,Potency,HeLa,inactive
same,Potency,Hek293T,inactive
same,Potency,JEG-3,inactive
same,Potency,PA-1,inactive
same,Potency,SKOV3,inactive
same,Potency,Tov-21-G,inactive
same,Potency,Tov112D,inactive
same,"activity, negative = cell killing",[1]; [2],-27.4%
same,Potency,[1]; tumour line A,7.94 µM (active)
same,Potency,astro,inactive
CN1[C@@H]2CC[C@H]1CC(NC(=O)n1c(=O)[nH]c3ccccc31)C2 (some centres not stated),Potency,UISO,inactive
same,Potency,WaGa,inactive
same,Potency,C33A,inactive
same,Potency,CAOV3,inactive
same,Potency,CASKI,inactive
same,Potency,Es-2,inactive
same,Potency,HeLa,inactive
same,Potency,Hek293T,inactive
same,Potency,JEG-3,inactive
same,Potency,PA-1,inactive
same,Potency,SKOV3,inactive
same,Potency,Tov-21-G,inactive
same,Potency,Tov112D,inactive
same,"activity, negative = cell killing",[1]; [2],3.71%
same,"activity, negative = cell killing",[1]; [3],-10.2%
same,"activity, negative = cell killing",[1]; [4],9.49%
same,Potency,[1]; tumour line A,28.2 µM (active)
same,Potency,astro,inactive
CN(C)CCCOC1(Cc2ccccc2)CCCCCC1,Potency,UISO,inactive
same,Potency,WaGa,inactive
same,Potency,C33A,inactive
same,Potency,CAOV3,inactive
same,Potency,CASKI,inactive
same,Potency,Es-2,inactive
same,Potency,HeLa,inactive
same,Potency,Hek293T,inactive
same,Potency,JEG-3,inactive
same,Potency,PA-1,inactive
same,Potency,Tov-21-G,inactive
same,Potency,Tov112D,inactive
COC(=O)c1ccc(NC(C)=O)cc1OC,Potency,UISO,inactive
same,Potency,WaGa,inactive
same,Potency,C33A,inactive
same,Potency,CASKI,inactive
same,Potency,Es-2,inactive
same,Potency,HeLa,inactive
same,Potency,Hek293T,inactive
same,Potency,JEG-3,inactive
same,Potency,OV90,inactive
same,Potency,PA-1,inactive
same,Potency,SKOV3,inactive
same,Potency,Tov-21-G,inactive
same,Potency,Tov112D,inactive
O=C(Oc1ccccc1)c1cccc(C(=O)Oc2ccccc2)c1,Potency,UISO,inactive
same,Potency,WaGa,inactive
same,Potency,C33A,inactive
same,Potency,CAOV3,inactive
same,Potency,CASKI,inactive
same,Potency,Es-2,inactive
same,Potency,HeLa,inactive
same,Potency,JEG-3,inactive
same,Potency,OV90,inactive
same,Potency,PA-1,inactive
same,Potency,SKOV3,inactive
same,Potency,Tov-21-G,inactive
same,Potency,Tov112D,inactive
same,Potency,astro,inactive
O=C1CCCc2c(O)cccc21,Potency,UISO,inactive
same,Potency,WaGa,inactive
same,Potency,C33A,inactive
same,Potency,CAOV3,inactive
same,Potency,CASKI,inactive
same,Potency,Es-2,inactive
same,Potency,Hek293T,inactive
same,Potency,JEG-3,inactive
same,Potency,PA-1,inactive
same,Potency,Tov-21-G,inactive
same,Potency,Tov112D,inactive
COc1ccc2cc(C=O)ccc2c1,Potency,UISO,inactive
same,Potency,WaGa,inactive
same,Potency,C33A,inactive
same,Potency,CASKI,inactive
same,Potency,Es-2,inactive
same,Potency,HeLa,inactive
same,Potency,Hek293T,inactive
same,Potency,JEG-3,inactive
same,Potency,OV90,inactive
same,Potency,PA-1,inactive
same,Potency,SKOV3,inactive
same,Potency,Tov-21-G,inactive
same,Potency,Tov112D,inactive
O=[N+]([O-])c1cncn1CCN1CCOCC1,Potency,UISO,inactive
same,Potency,WaGa,inactive
same,Potency,C33A,inactive
same,Potency,CASKI,inactive
same,Potency,Es-2,inactive
same,Potency,HeLa,inactive
same,Potency,Hek293T,inactive
same,Potency,JEG-3,inactive
same,Potency,OV90,inactive
same,Potency,PA-1,inactive
same,Potency,SKOV3,inactive
same,Potency,Tov-21-G,inactive
same,Potency,Tov112D,inactive
Nc1ccc2cc3ccc(N)cc3nc2c1,Potency,UISO,8.41 µM (active)
same,Potency,WaGa,2.66 µM (active)
same,Potency,C33A,28.2 µM (active)
same,Potency,CAOV3,8.91 µM (active)
same,Potency,CASKI,11.2 µM (active)
same,Potency,Es-2,8.91 µM (active)
same,Potency,HeLa,17.8 µM (active)
same,Potency,Hek293T,6.31 µM (active)
same,Potency,OV90,28.2 µM (active)
same,Potency,PA-1,7.94 µM (active)
same,Potency,Tov112D,28.2 µM (active)
same,"activity, negative = cell killing",[1]; [4],-19.3%
same,Potency,[1]; tumour line A,22.4 µM (active)
same,Potency,[1]; tumour line B,14.1 µM (active)
same,Potency,[1]; tumour line D,7.94 µM (active)
same,Potency,astro,10 µM (active)
OCCc1ccccc1,Potency,UISO,inactive
same,Potency,WaGa,inactive
same,Potency,C33A,inactive
same,Potency,CAOV3,inactive
same,Potency,CASKI,inactive
same,Potency,Es-2,inactive
same,Potency,HeLa,inactive
same,Potency,Hek293T,inactive
same,Potency,JEG-3,inactive
same,Potency,PA-1,inactive
same,Potency,SKOV3,inactive
same,Potency,Tov-21-G,inactive
same,Potency,Tov112D,inactive
same,"activity, negative = cell killing",[1]; [2],-16.7%
same,"activity, negative = cell killing",[1]; [3],-5.39%
same,"activity, negative = cell killing","[1]; at 46 µM (top of the series), tumour line A",-18.5%
same,"activity, negative = cell killing",[1]; [4],13.1%
same,Potency,astro,inactive
